Potency data for 18 molecules are collected here from PubChem BioAssay (NCATS).

Holding throughout (assay): qHTS profiling for inhibitors of Plasmodium falciparum proliferation (AID 504749); further: nearly all actives have a fitted effect of over 60% in size
What all share (details): P. falciparum in erythrocytes, SYBR Green DNA, 72 h; series mostly up to 28.7 µM

Assay [1] concerns N140. The method in brief: (§1)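 Readout was DNA-dye fluorescence from lysed cultures, ex 485/em 535 nm. Parasitized red cells had grown 72 h with compound; data scaled between 0.29 uM artemisinin and DMSO wells and corrected using vehicle-only plates.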
Assay [2] deals with P93_24. The method in brief: as §1
The subject of assay [3] is P94_40. The essentials:
as §1

The test system of assay [4] is PAD. The method in brief:
as §1

Assay [5] has as its system PC15. The method in brief: as §1
The subject of assay [6] is PC26. The method in brief:
as §1

The test system of assay [7] is PC49. The essentials: as §1
The test system of assay [8] is SC27B. The method in brief: as §1
Assay [9] deals with TAB109. The method in brief:
as §1

Assay [10] concerns TAB113. The essentials: as §1

Each structure is given as a SMILES string. Inconclusive results are not listed. The source made the active and inactive calls. The call rests on the fitted dose curve; in most records, active means well fitted inhibition curve with a large enough effect; inconclusive means small, poorly fitted or top-dose-only effect; inactive means flat fitted curve, though single readings scatter.
Potency means the concentration at half of the fitted maximal effect.

Consider `Nc1c(N=Nc2ccc(-c3ccc(N=Nc4cc(S(=O)(=O)O)c5ccccc5c4N)cc3)cc2)cc(S(=O)(=O)O)c2ccccc12`, for which the Potency result in assay [1], in assay [2], in assay [3], in assay [4], in assay [5] and in [6] was “inactive” in each case. The Potency entry in assay [7], in assay [8], in [9] and in assay [10] was “inactive” throughout.
For `CCCC(=O)Nc1ncnc2c1ncn2C1OC2COP(=O)(O)OC2C1OC(=O)CCC` (stereo not given), the Potency result in assay [1], in [2], in assay [3], in assay [4], in [5] and in assay [6] was “inactive” in each case. Further, the Potency result in assay [7], in [8], in assay [9] and in [10] was “inactive” in each case.
As to `Cc1cc(C(=O)NNCc2ccccc2)no1`, the Potency result in assay [1], in assay [2], in assay [3], in assay [4], in assay [5] and in [6] was “inactive” each time. The Potency result in assay [7], in assay [8], in assay [9] and in [10] was “inactive” each time.
Turning to `C[C@]12O[C@H](C[C@]1(O)CO)n1c3ccccc3c3c4c(c5c6ccccc6n2c5c31)CNC4=O`, the Potency in assay [1] is 282 nM (active); in [2] it was 355 nM (active); in assay [3], 282 nM (active); in [4] it was 251 nM (active); in assay [5], 447 nM (active); in assay [6], 239 nM (active). Moreover, the Potency in assay [7] is 891 nM (active); in assay [8], 316 nM (active); in [9], 355 nM (active); in [10] it was 316 nM (active).
On to `CC[N+](C)(C)Cc1ccccc1Br`, for which the Potency result in [1], in [2], in assay [3], in assay [4], in assay [5] and in [6] was “inactive” throughout. In addition, the Potency entry in assay [7], in assay [8], in [9] and in assay [10] was “inactive” throughout.
`Cc1c(C)c2c(c(C)c1O)CC[C@@](C)(CCC[C@H](C)CCC[C@H](C)CCCC(C)C)O2`: the Potency result in [1], in assay [2], in assay [3], in assay [4], in assay [5] and in assay [6] was “inactive” in each case. In addition, the Potency result in assay [7], in [8], in assay [9] and in [10] was “inactive” each time.
Turning to `C[C@@H]1CCC2[C@@H](C)[C@@H](O)O[C@@H]3O[C@@]4(C)CC[C@@H]1[C@@]23OO4` (stereo not given in full), the Potency is 1.6 nM (active) in assay [1]; 1 nM (active) in assay [2]; 1 nM (active) in [3]; 1.4 nM (active) in assay [4]; 0.9 nM (active) in assay [5]; 2.7 nM (active) in [6]. Besides, the Potency was 0.3 nM (active) in assay [7], 2 nM (active) in assay [8], 1 nM (active) in [9] and 1.1 nM (active) in [10].
For the molecule `NC(=O)c1ncn(C2OC(CO)C(O)C2O)n1` (stereo not given), the Potency entry in [1], in assay [2], in assay [3], in [4], in assay [5] and in assay [6] was “inactive” each time. Besides, the Potency result in assay [7], in assay [8], in assay [9] and in [10] was “inactive” in each case.
On to `CCN(CC)Cc1cc(Nc2ccnc3cc(Cl)ccc23)ccc1O`, for which the Potency in [1] is 70.8 nM (active); in [2], 35.5 nM (active); in assay [3], 8.9 nM (active); in assay [4], 31.6 nM (active); in assay [5], 178 nM (active); in [6] it was 161 nM (active). The Potency was 100 nM (active) in assay [7], 70.8 nM (active) in assay [8], 50.1 nM (active) in assay [9] and 79.4 nM (active) in assay [10].
Regarding `Oc1cc(O)c2c(c1)OC(c1ccc(O)c(O)c1)C(O)C2` (stereo not given), the Potency entry in [1], in assay [2], in assay [3], in assay [4], in assay [5] and in [6] was “inactive” throughout. The Potency result in [7], in assay [8], in assay [9] and in assay [10] was “inactive” throughout.
As to `CCCCC(C)(O)C/C=C/[C@H]1[C@H](O)CC(=O)[C@@H]1CCCCCCC(=O)OC` (stereo not given in full), the Potency entry in assay [1], in assay [2], in [3], in [4], in [5] and in assay [6] was “inactive” in each case. Also, the Potency result in assay [7], in assay [8], in [9] and in assay [10] was “inactive” throughout.
For the molecule `CC1=CCC(C(C)(C)O)CC1` (stereo not given), the Potency entry in assay [1], in assay [2], in assay [3], in assay [4], in assay [5] and in assay [6] was “inactive” in each case. The Potency result in assay [7], in assay [8], in assay [9] and in assay [10] was “inactive” each time.
Consider `CO[C@H]1C[C@@H]2CC[C@@H](C)[C@@](O)(O2)C(=O)C(=O)N2CCCC[C@H]2C(=O)O[C@H]([C@H](C)C[C@@H]2CC[C@@H](OCCO)[C@H](OC)C2)CC(=O)[C@H](C)/C=C(\C)[C@@H](O)[C@@H](OC)C(=O)[C@H](C)C[C@H](C)/C=C/C=C/C=C/1C`, for which the Potency is 1000 nM (active) in assay [1]; 1410 nM (active) in assay [2]; 2000 nM (active) in [3]; 1410 nM (active) in assay [4]; 3160 nM (active) in assay [5]; 2130 nM (active) in assay [6]. For the same molecule, the Potency in assay [7] was 5010 nM (active); in assay [8], 1410 nM (active); in assay [9], 1780 nM (active); in assay [10], 1120 nM (active).
On to `CCCCCCC(O)C/C=C/CCCCCCCC(=O)O` (stereo not given), for which the Potency entry in assay [1], in [2], in assay [3], in [4], in [5] and in assay [6] was “inactive” each time. Moreover, the Potency entry in assay [7], in assay [8] and in assay [10] was “inactive” in each case.
Turning to `CCCCCCCC/C=C\CCCCCCCC(=O)O`, the Potency result in [1], in assay [2], in assay [3], in assay [4], in assay [6] and in [7] was “inactive” throughout. Further, the Potency entry in [8] and in assay [10] was “inactive” in each case.
Consider `CCCCCCCCCCCCCCCC(=O)OCC(COC(=O)CCCCCCCCCCCCCCC)OC(=O)CCCCCCCCCCCCCCC`, for which the Potency entry in assay [1], in assay [2], in [3], in [4], in assay [5] and in assay [6] was “inactive” each time. Besides, the Potency result in [7], in assay [8] and in assay [10] was “inactive” each time.
`O=C(O)c1cc(O)c2c(c1)[O][Bi][O]2`: the Potency result in assay [1], in assay [2], in [3], in assay [4], in assay [5] and in assay [6] was “inactive” in each case. Moreover, the Potency entry in assay [7], in assay [8], in assay [9] and in [10] was “inactive” each time.
Regarding `CN=C(NC#N)Nc1ccc(C2=NNC(=O)C[C@@H]2C)cc1`, the Potency entry in [1], in assay [2], in [3], in assay [4], in assay [5] and in [7] was “inactive” in each case. Also, the Potency result in assay [8], in [9] and in assay [10] was “inactive” throughout.
